FBPA coupling cs: inhibits coupling enzyme system, counter-screen for aldolase hits. activity change, negative = inhibition, % at 58.2 µM, hits read low. 290,000 tested, 0.67% active. coupling enzyme system counterscreen, AmpLite Red fluorescence; in the data active means activity change below about -30%
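Activity here indicates interference with the coupling reaction, not aldolase inhibition. Compounds at 57.5 uM final met coupling enzymes for 10 min at RT; substrate and AmpLite Red detection followed, with a 525/598 nm fluorescence read after 20 min.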
GALK inhibitor: galactokinase (human) inhibition; Potency, µM (highest dose often 57.5 µM), inactives show at the top dose activity change, negative = inhibition, hits mostly inhibitors; 270,000 tested, 0.007% active; Purified GALK, Kinase-Glo residual ATP luminescence; AID 1868; further: potency means the concentration at half of the fitted maximal effect
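Luminescence from leftover ATP (Ultra-Glo luciferase/luciferin) served as read-out after a 1 h room-temperature reaction of 5 nM GALK with 35 uM ATP and 100 uM galactose.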
TrxR1 inh: inhibitors of rat thioredoxin reductase 1 | recombinant rTrxR1, NADPH fluorescence consumption, selenite substrate | AID 588453 | 390,000 tested, 1% active | Potency, µM (top dose mostly 114 µM), for the others: at the top dose activity change, negative = inhibition, actives largely listed as inhibitors; further: potency means the concentration at half of the fitted maximal effect; nearly all actives have a fitted effect of over 65% in size
Target sequence (O89049 whole entry, looked up): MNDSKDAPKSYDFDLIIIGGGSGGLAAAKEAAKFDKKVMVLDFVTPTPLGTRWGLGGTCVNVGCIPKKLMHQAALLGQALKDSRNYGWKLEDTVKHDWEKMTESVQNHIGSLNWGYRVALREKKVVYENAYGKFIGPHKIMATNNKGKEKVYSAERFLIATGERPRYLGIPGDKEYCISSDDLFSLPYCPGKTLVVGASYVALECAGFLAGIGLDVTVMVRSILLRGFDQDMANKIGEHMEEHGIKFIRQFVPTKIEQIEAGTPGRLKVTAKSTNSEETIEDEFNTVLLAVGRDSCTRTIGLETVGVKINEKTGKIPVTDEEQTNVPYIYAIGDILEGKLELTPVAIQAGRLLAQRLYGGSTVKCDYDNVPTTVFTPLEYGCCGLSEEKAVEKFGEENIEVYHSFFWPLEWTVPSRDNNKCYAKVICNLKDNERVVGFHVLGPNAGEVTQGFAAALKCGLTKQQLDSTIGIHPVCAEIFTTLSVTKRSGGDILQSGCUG
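Rat TrxR1 (90 nM in the dispensed reagent) was pre-reduced with 400 uM NADPH for 5 min at room temperature, then incubated with compound for 15 min. After 400 uM selenite was added, NADPH fluorescence (Ex 340/Em 450 nm) was followed for 8 min.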
TrxR1 substrate: substrates of rat thioredoxin reductase 1. AID 588456. Potency, µM (titrated, usually from 114 µM), for inactives: top-dose activity change, negative = substrate turnover. O89049. 390,000 tested, 0.01% active. purified TrxR1 substrate turnover, NADPH consumption readout; further: potency means the concentration at half of the fitted maximal effect; nearly all actives have a fitted effect of over 50% in size
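Rat TrxR1, dispensed at 90 nM, was prereduced with 400 uM NADPH (final) for 5 min at ~22 deg C, then incubated with compound 15 min before 400 uM selenite. A first-read NADPH fluorescence drop versus no-compound background flagged substrates.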
USP1 inh: USP1/UAF1 (human) deubiquitinase inhibition. recombinant USP1/UAF1, Ub-Rhodamine cleavage fluorescence. AID 743255. 390,000 tested, 0.23% active. O94782. Potency, µM (doses to about 57.1 µM), for inactives: at the top dose activity change, negative = inhibition, most hits filed as inhibitors; further: potency means the concentration at half of the fitted maximal effect; nearly all actives have a fitted effect of over 60% in size
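Step one: compound is pinned into 1nM USP1/UAF1 in HEPES pH 7.8 buffer with TCEP. Step two: 15 min room-temperature incubation. Step three: Ub-Rho (150nM final) starts cleavage, tracked by fluorescence over six one-minute reads.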
* marks the source's active call; other numbers are inactive results; i = inactive; ? = inconclusive; . = no result shown; [ ] = dose if it differs, or a comment. An excerpt weighted towards active compounds, which were near 1.5% of everything screened. Unless noted, the call rests on the fitted dose curve; in most records, active means well fitted curve in the direction sought with a large enough effect; inconclusive means small, poorly fitted or top-dose-only effect, or another doubt; inactive means no such curve, though single readings can be large; an effect the other way counts as inactive or inconclusive. On the % scale 0 is the no-effect control and ±100 the full control effect.

SMILES | FBPA coupling cs | GALK inhibitor | TrxR1 inh | TrxR1 substrate | USP1 inh
O=C(COC(=O)/C=C/c1ccco1)Nc1ncc(Cl)cc1Cl | 1.1 | 1.0% | 50.1µM* | -4.9% | -19.9%
O=C(O)c1cccs1 | . | . | 13.5% | 5.7% | .
CS(=O)(=O)c1oc(-c2ccc(F)cc2)nc1S(=O)(=O)c1ccc(Cl)cc1 | . | . | 0.501µM* | 10.8% | -23.6%
Cc1c(CCO)c(=O)n(-c2ccccc2)n1S(=O)(=O)c1c(Cl)cc(Cl)cc1Cl | -39.4* | -1.9% | 8.4% | 4.7% | -18.0%
COc1cccc2c1NC(C(=O)O)C1CC=CC21 (stereo not given) | -13.4 | . | 12.6µM* | 8.1% | 25.1µM*
COC(=O)c1ccccc1-c1ccc(C(c2c(C)[nH][nH]c2=O)c2c(C)[nH][nH]c2=O)o1 | -0.6 | -1.1% | -32.6%[57.1 µM] | -25.2%[57.1 µM] | ?
Cc1ccc(CNCc2cn[nH]c2-c2ccc(C)cc2)cc1 | . | . | 16.5% | 3.9% | .
Cc1ccc2c(c1)c1ccc3c(c1n2C)C(=O)C=CC3=O | -12.2 | . | 39.8µM* | 2.5% | -22.5%
Oc1cc2c(cc1O)[C@H]1c3ccc(O)c(O)c3OC[C@@]1(O)C2 | -9.8 | . | 10µM* | 3.1% | -23.5%
Cc1ccc(C)c(NC(=O)CCC(=O)N/N=C/c2cccnc2)c1 | . | 3.5% | 16.2% | -2.4% | -9.0%
O=[N+]([O-])c1ccc(O)c(C=Nc2ccc3oc(Cc4ccc(Cl)cc4)nc3c2)c1 | -35.3* | 2.8% | . | . | .
O=C1COc2ccc(C(=O)COC(=O)/C=C/c3ccco3)cc2N1 | . | . | 50.1µM* | -0.7% | -11.6%
CC(C)(C)n1ncc2c(=O)n(Cc3cc(C(F)(F)F)ccc3Cl)cnc21 | . | . | 1.3% | -3.6% | .
CN(Cc1ccccc1)c1ccc(/C=C/c2sc3ccccc3[n+]2C)cc1 | . | . | -2.5% | -6.0% | .
Cc1cccc(NC(=S)NC(=O)/C=C/c2ccco2)n1 | -1.4 | -0.2% | -16.0%[57.1 µM] | -1.4%[57.1 µM] | -5.6%
C#CC(=O)CC1(CN(Cc2ccccc2)C(=O)OC(C)(C)C)CCCCC1 | . | . | 2µM* | -4.6% | -25.8%
Cc1ccc(S(=O)(=O)N2CCN(c3nc(-n4ccnc4)nc4ccccc34)CC2)cc1 | . | . | 23.3% | 22.1% | .
Cc1ccc(C(C2=C(O)CC(C)(C)CC2=O)C2C(=O)CC(C)(C)CC2=O)s1 (stereo not given) | 4.1 | 0.5% | 10µM* | 6.2% | -13.2%
CN(C)c1ccc(C(=C2C=CC(=[N+](C)C)C=C2)c2ccc(N(C)C)cc2)cc1 | -57.7* | . | -13.9% | 2.8%[0.0914 µM] | .
CCOC(=O)C1C(=O)C(C(=O)OCC)C(c2cccnc2)NC1c1cccnc1 (stereo not given) | 1.4 | 0.7% | 3.16µM* | 22.3%[57.1 µM] | -8.4%
Cc1cc(Sc2nnc(N)s2)c2ccccc2n1 | 3.6 | 0.9% | 8.91µM* | 3.4% | -7.8%
COc1ccc(C(=O)c2coc(-c3ccccc3C(=O)O)c2C(=O)O)cc1 | -2.1 | 1.1% | -9.0% | -8.2% | -12.0%
COc1ccc(N(C(=O)c2ccco2)C(C(=O)NC2CCCCC2)c2cccs2)cc1OC (stereo not given) | -1.3 | 1.7% | -5.7% | 26.2% | -13.7%
CCC(=O)Nc1c(C#N)c2nc3ccccc3nc2n1-c1ccc(C)cc1 | . | . | 26.9% | 124.3% | -5.3%
Brc1ccc(C2Nc3cccc4cccc(c34)N2)s1 | -5.1 | 1.4% | 5.01µM* | -3.6% | -15.0%
SMILES | FBPA coupling cs | GALK inhibitor | TrxR1 inh | TrxR1 substrate | USP1 inh
COC(=O)c1ccccc1S(=O)(=O)N1CCc2nc(-c3ccc(OC)cc3C)c3c(c2C1)CO[C@@H](c1ccccc1)C3 | 1.8 | . | . | . | .
CCn1c(CSc2nccn2C)nc2cc(C(=O)O)ccc21 | -36.4* | 2.4% | 9.8% | 9.1% | ?
Cc1nc([N+](=O)[O-])c(Br)n1Cc1ccc(Cl)c(Cl)c1 | -0.1 | -11.0% | 10µM* | -3.8% | -15.9%
CN1CCN(C(c2cccnc2)c2ccc3cccnc3c2O)CC1 (stereo not given) | -2.3 | -2.9% | 5.01µM* | 7.7% | -16.0%
O=C(CNC(=O)C(c1ccccc1)c1ccccc1)OCC(=O)c1ccc2ccccc2c1 | . | . | 18.0%[0.0914 µM] | -7.4% | .
COc1cc(OC)cc(C2=Nn3c(nnc3-c3ccccc3OC)SC2)c1 | 0.0 | . | . | . | .
O=C(CNC(=O)C1CCCCC1)OCCOc1ccccc1 | . | . | ? | -7.0% | .
COc1cc(OC)cc(-c2nnc3n2N=C(c2cc(OC)ccc2OC)CS3)c1 | -0.9 | . | . | . | .

Screening data from PubChem.
